Measured values from PubChem BioAssay (NCATS).
Where “and” joins values, the source holds several entries; their conditions need not be identical. Identical values can stand only once. Results filed as inconclusive are left out. Entries that show only a call come without a potency. A number with no mark means an inactive call. Calls of active or inactive are those of the source. Calls follow the shape of the dose curve; as a rule, active = well fitted cell-killing curve with a large enough effect; inconclusive = small, poorly fitted or top-dose-only effect, or effect the other way; inactive = no such curve, though single readings can be large or run the other way.

How the values were obtained:
[1] = Viability qHTS for spleen associated tyrosine kinase inhibitor (SYKi) naive MV4-11 cells (AID 1963823); also: nearly all actives have a fitted effect of over 40% in size
Summary of the method: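 Seeding of 500 SYKi-naive MV4-11 cells per well onto pre-dispensed compounds preceded a 72 hr incubation at 37 C. Luminescent CellTiter-Glo signal, read after 10 min at room temperature, reflected viable cells.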

[2] = Viability qHTS for spleen associated tyrosine kinase inhibitor (SYKi) drug resistant MV4-11 cells (AID 1963824); also: nearly all actives have a fitted effect of over 35% in size
Summary of the method: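 SYK-inhibitor-resistant MV4-11 AML cells were seeded at 500 per well onto compound and cultured 72 hours (37 °C, 5% CO2). CellTiter-Glo was then added, and after 10 min at room temperature, luminescence gave viability.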
Potency is read from the fitted curve at half-maximal effect.

| SMILES | Potency [1] | Potency [2] | viability (% of control) [1] | viability, % of control [2] |
| --- | --- | --- | --- | --- |
| CSc1nc(N)cc(Oc2ccc(-c3nc(Nc4cccc(C(F)(F)F)c4)n[nH]3)cc2)n1 | 1.16 µM (active) | 1.03 µM (active) |  |  |
| C=C(CO)C12OC1C1(C)C(=CC2=O)C(O)C(O)CC1C (stereo unspecified) | inactive | inactive |  |  |
| O=C(O[C@H]1[C@H](Oc2ccc(O)cc2CO)O[C@H](CO)[C@@H](O)[C@@H]1O)c1ccccc1 | inactive | inactive |  |  |
| NC1(C(=O)NC(CCO)c2ccc(Cl)cc2)CCN(c2ncnc3[nH]ccc23)CC1 (stereo unspecified) | 2.31 µM (active) | 4.11 µM (active) |  |  |
| Cc1ccc(NC(=O)c2ccc(CN3CCNCC3)cc2)cc1Nc1nccc(-c2cccnc2)n1 | 9.2 µM (active) and 16.6 µM (active) | 9.2 µM (active) and 16.6 µM (active) |  |  |
| CC(NC(=O)CC(=O)O)C(=O)Nc1ccccc1C(N)=O (stereo unspecified) | inactive | inactive |  |  |
| COC(=O)[C@@]1(C)CC[C@]2(C(=O)O[C@@H]3O[C@H](CO)[C@@H](O)[C@H](O)[C@H]3O)CC[C@]3(C)C(=CCC4[C@@]5(C)CC[C@H](O[C@@H]6O[C@H](C(=O)O)[C@@H](O)[C@H](O)[C@H]6O)C(C)(C)C5CC[C@]43C)[C@@H]2C1 (stereo partly specified) |  |  | 68.6% [at 9.25 µM] | 81.9% [at 9.25 µM] |
| CC(=O)c1c(OCCN2CCCCC2)c(OCCC(C)c2ccc(F)cc2)c2oc(C)nc2c1C (stereo unspecified) | 10.3 µM (active) | 7.31 µM (active) |  |  |
| O=C(O)CC1(O)C(=O)Nc2ccccc21 (stereo unspecified) | 9.43 µM (active) | inactive |  |  |
| C=C1CC[C@H]2[C@@](C)(CCC[C@@]2(C)C(=O)O)[C@@H]1CCC(C)CCO (stereo partly specified) | inactive | inactive |  |  |
| CC(O)/C=C/C1(O)C(C)C(O[C@@H]2O[C@H](CO)[C@@H](O)[C@H](O)[C@H]2O)C(O)CC1(C)C (stereo partly specified) | inactive | inactive |  |  |
| CC1(C)C[C@H](O)C[C@@]2(C)[C@H]1[C@H](O)C=C1COC(=O)[C@@]12O | inactive | inactive |  |  |
| CC1(C)CC[C@]2(C(=O)O)[C@H](O)C[C@]3(C)C(=CCC4[C@@]5(C)CC[C@H](O[C@@H]6O[C@H](CO[C@@H]7OC[C@H](O)[C@H](O)[C@H]7O[C@@H]7OC[C@@H](O)[C@H](O)[C@H]7O)[C@@H](O)[C@H](O)[C@H]6O[C@@H]6O[C@H](CO)[C@@H](O)[C@H](O)[C@H]6O)C(C)(C)C5CC[C@]43C)[C@@H]2C1 (stereo partly specified) |  |  | 92.2% [at 9.25 µM] | 103% [at 9.25 µM] |
| COC(=O)C1=COC(OC2OC(CO)C(O)C(O)C2O)C2C(COC(=O)/C=C/c3ccc(O)c(O)c3)C(O)C(O)C12 (stereo unspecified) | inactive | inactive |  |  |
| O=C(Nc1ccc(Cl)cc1)C1CCCN(C(=O)c2cccc(-c3ccco3)c2)C1 (stereo unspecified) | 8.2 µM (active) | 8.2 µM (active) |  |  |
| CC(=O)OC[C@]12[C@@H](OC(=O)c3ccoc3)C[C@@H]3[C@@H](OC(C)=O)[C@]1(OC3(C)C)[C@@](C)(O)C[C@H](OC(=O)c1ccoc1)[C@@H]2OC(=O)c1ccoc1 | inactive | inactive |  |  |
| CC(=O)C=C=C1C(C)(C)CC(O[C@@H]2O[C@H](CO)[C@@H](O)[C@H](O)[C@H]2O)CC1(C)O (stereo partly specified) | inactive | inactive |  |  |
| C=C(C(=O)O)C1CCC2(C)CCCC(C)(O)C2C1 (stereo unspecified) | inactive | inactive |  |  |
| COc1cc(C(=O)O)ccc1OC1OC(CO)C(O)C(O)C1O (stereo unspecified) | inactive | inactive |  |  |
| C[C@@H]1O[C@@H](O[C@H]2[C@H](OC(=O)[C@]34CCC(C)(C)C[C@H]3C3=CCC5[C@@]6(C)C[C@@H](O)[C@@H](O[C@@H]7O[C@H](CO)[C@@H](O)[C@H](O)[C@H]7O)[C@@](C)(CO)C6[C@H](O)C[C@@]5(C)[C@]3(C)CC4)OC[C@H](O)[C@@H]2O)[C@H](O)[C@H](O[C@@H]2OC[C@](O)(CO)[C@H]2O)[C@H]1O[C@@H]1OC[C@@H](O)[C@H](O[C@H]2O[C@H](C)[C@@H](O)[C@H](O)[C@@H]2O)[C@H]1O (stereo partly specified) |  |  | 80.1% [at 9.25 µM] | 86.5% [at 9.25 µM] |
| OC[C@H]1O[C@@H](OCCc2ccccc2)[C@H](O[C@@H]2OC[C@@H](O)[C@H](O)[C@H]2O)[C@@H](O)[C@@H]1O | inactive | inactive |  |  |
| O=C(O)C[C@H]1CCC(=O)[C@@H]1C/C=C\CCOC1OC(CO)C(O)C(O)C1O (stereo partly specified) | inactive | inactive |  |  |
| CC(O)C(O)/C=C/C=C/C(=O)O[C@@H]1C=C(C(=O)O)[C@](O)(CO)[C@@]2(C)CCCC(C)(C)[C@H]12 (stereo partly specified) | inactive | inactive |  |  |
